S2 tox: reduces viability in counter-screen for ATXN expression inhibitors | S2 cells (HEK-293 line with an ATXN2-luciferase reporter) viability, CellTiter-Fluor protease fluorescence, 24 h | Potency, µM (series often up to 56.7 µM), most hits filed as cytotoxic | 400,000 compounds, 0.49% hits | AID 651635; also: nearly all actives have a fitted effect of over 40% in size
12-LOX inh: ALOX12 (human) lipoxygenase inhibition; 580,000 compounds, 1.1% hits; Potency, µM (series often up to 108 µM), actives largely listed as inhibitors; AID 1671190; purified 12hLO, xylenol orange hydroperoxide absorbance
Target sequence (P18054 whole entry, looked up): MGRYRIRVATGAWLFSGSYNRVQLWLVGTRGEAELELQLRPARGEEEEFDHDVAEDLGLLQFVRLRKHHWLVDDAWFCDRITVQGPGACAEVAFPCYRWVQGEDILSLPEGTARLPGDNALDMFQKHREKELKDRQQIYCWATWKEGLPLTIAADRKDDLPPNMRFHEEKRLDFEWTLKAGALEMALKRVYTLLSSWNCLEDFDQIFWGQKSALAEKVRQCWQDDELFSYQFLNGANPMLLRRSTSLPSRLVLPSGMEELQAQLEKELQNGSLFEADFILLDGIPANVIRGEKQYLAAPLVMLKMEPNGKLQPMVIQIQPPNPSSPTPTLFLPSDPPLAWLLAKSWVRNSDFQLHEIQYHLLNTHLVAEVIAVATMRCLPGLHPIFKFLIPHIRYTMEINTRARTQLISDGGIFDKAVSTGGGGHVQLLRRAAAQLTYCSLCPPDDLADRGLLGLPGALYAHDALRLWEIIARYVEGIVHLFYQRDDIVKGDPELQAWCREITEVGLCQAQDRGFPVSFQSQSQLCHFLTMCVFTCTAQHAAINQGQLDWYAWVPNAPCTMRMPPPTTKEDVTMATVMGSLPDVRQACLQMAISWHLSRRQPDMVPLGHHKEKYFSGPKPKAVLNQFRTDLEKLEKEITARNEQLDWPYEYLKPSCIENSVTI
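Hydroperoxide product was detected by ferrous iron/xylenol orange as the 573 to 405 nm absorbance ratio. Arachidonic acid at 40 uM (final) was turned over for 30 min at room temperature by 150 nM human 12hLO, pH 7.0 Hepes buffer, after 15 min compound preincubation.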
TGFb SMAD3 inh: blocks TGF-b signaling; HepG2 CAGA-GFP TGF-b/SMAD3 reporter, GFP fluorescence, 18 h; TGF-beta stimulated, 500 pg/mL final; Potency, µM (series often up to 46.1 µM), usual class: inhibitors; AID 588855; 410,000 compounds, 1.2% hits; also: nearly all actives have a fitted effect of over 65% in size
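First, reporter cells (HEPG2 CAGA-GFP) rested 2 h at 37 degrees C. Next, compounds were pinned in and TGF-beta added to 500 pg/mL final. After 18 h, GFP was imaged per cell and summed per well.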
ATXN2 expr inh: reduces ATXN2 reporter expression in HEK-293 cells. HEK-293 ATXN2-luciferase reporter, luminescence, 24 h. Potency, µM (highest dose often 57 µM), hits mostly inhibitors. 360,000 compounds, 0.72% hits. AID 1745845; also: nearly all actives have a fitted effect of over 55% in size
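ATXN2-luciferase reporter cells (luciferase flanked by upstream and downstream ATXN2 gene portions) were treated 24 h at 37 °C with compounds at up to 57 uM. SteadyGlo luminescence gave expression; GF-AFC fluorescence gave viability.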
HepG2 tox: kills HepG2 cells in TGF-b inhibitor counter-screen; HepG2 CAGA-GFP viability, ATP luminescence, 18 h; Potency, µM (titrated, usually from 46.1 µM), hits mostly cytotoxic; 410,000 compounds, 0.76% hits
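CellTiter-Glo luminescence gave cytotoxicity after 18 hours at 37 degrees C. The cells were HepG2 CAGA-GFP in 1% FBS DMEM, stimulated with 500 pg/mL TGF-beta after compound addition. %Activity was normalised to no-cell wells (complete cell-killing) and DMSO (no toxicity), and curves were fitted and classified.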
Each line names hits and unclear results; the compound was inactive in the other large screens. In the library only some 2.7% were active in any assay of this set; here they are far more common. Calls follow the shape of the dose curve; as a rule, active = well fitted curve in the direction sought with a large enough effect; inconclusive = small, poorly fitted or top-dose-only effect, or another doubt; inactive = no such curve, though single readings can be large; an effect the other way counts as inactive or inconclusive.

OC(C#CCN1CCCC1)(c1ccccc1)c1ccccc1	12-LOX inh inconclusive
OC(CC#CCN1CCN(CC#CCC(O)(c2ccccc2)c2ccccc2)CC1)(c1ccccc1)c1ccccc1	12-LOX inh 11µM (no result: S2 tox, TGFb SMAD3 inh, ATXN2 expr inh, HepG2 tox)
O=C(c1cccc(N2CCCC2=O)c1)N1CCC(Oc2cccc(CN3CCN(c4ccccn4)CC3)c2)CC1	S2 tox 14.1µM (no result: TGFb SMAD3 inh, ATXN2 expr inh, HepG2 tox)
Cc1ccc(NC(=O)c2ccccc2NCC(=O)N2CC(=O)Nc3ccccc32)cc1	none (no result: S2 tox, TGFb SMAD3 inh, ATXN2 expr inh, HepG2 tox)
O=C(NCCCN1CCN(c2ccc(F)cc2)CC1)c1ccc2nc(Cc3ccccc3)oc2c1	12-LOX inh inconclusive, TGFb SMAD3 inh 11µM, ATXN2 expr inh inconclusive (no result: S2 tox)
C=CCN1C(c2cccc(C(F)(F)F)c2)=CS/C1=C(\C#N)c1nnc(N2CCOCC2)n1-c1ccccc1	S2 tox inconclusive (no result: ATXN2 expr inh)
COC(=O)C1=C(C(=O)OC)C(c2cc(Br)ccc2O)c2sc(=O)[nH]c2S1 (configuration not stated)	12-LOX inh 45µM
Cc1c(N=C2NC(=O)/C(=C/c3ccc(O)cc3)S2)c(=O)n(-c2ccccc2)n1C	S2 tox inconclusive, HepG2 tox 10µM
Oc1ccc(-c2cn3ccccc3n2)cc1O	none (no result: ATXN2 expr inh)
O=[N+]([O-])c1ccc(Sc2ccccn2)nc1	none
CCOc1ccccc1C1CC(=O)NC(C)=C1C(=O)OCc1ccc(C)cc1 (configuration not stated)	TGFb SMAD3 inh inconclusive
CN1CCC2(CC1)N=C(SCC(=O)Nc1cc(F)ccc1F)C(c1ccccc1)=N2	none (no result: S2 tox, TGFb SMAD3 inh, ATXN2 expr inh, HepG2 tox)
COc1ccc(Cc2n[nH]c(=S)n(N)c2=O)cc1	12-LOX inh 25µM (no result: S2 tox)
Cc1cc(NC(=O)CCCn2c(C)c3cnn(-c4ccccc4)c(=O)c3c2C)ccc1Br	TGFb SMAD3 inh 7.08µM (no result: S2 tox, ATXN2 expr inh)
O=C1CCN(S(=O)(=O)c2ccc(F)cc2)C(c2ccccc2)C1 (configuration not stated)	none (no result: S2 tox, TGFb SMAD3 inh, ATXN2 expr inh, HepG2 tox)
CCCCCC(O)(c1ccc(OC)cc1)C(CN1CCOCC1)c1ccccc1 (configuration not stated)	S2 tox inconclusive, 12-LOX inh inconclusive, TGFb SMAD3 inh 12.6µM
COc1ccc(/C=C2\SC(=S)N(CCCC(=O)N3CCOCC3)C2=O)cc1	12-LOX inh 45µM
Cc1cccc(NC2=C(NC(=O)c3ccccc3)C(=O)c3ccccc3C2=O)c1	S2 tox inconclusive, 12-LOX inh 14µM, TGFb SMAD3 inh inconclusive, ATXN2 expr inh inconclusive
CCCSc1nnc(-c2nn(Cc3ccccc3)c(=O)c3ccccc23)o1	none (no result: S2 tox, TGFb SMAD3 inh, ATXN2 expr inh, HepG2 tox)
C/C(=N\NC(=S)NCc1ccccc1)c1ccccc1F	12-LOX inh 35µM
COc1cc(/C=C2\SC(c3ccccc3)=NC2=O)cc(Cl)c1O	12-LOX inh 8.91µM (no result: S2 tox)
O=[N+]([O-])c1cccnc1Nc1ccc(Cl)cc1	S2 tox inconclusive (no result: ATXN2 expr inh)
N=C(N)SCc1cn(-c2ccccc2)nc1-c1ccc(Br)cc1	S2 tox inconclusive, 12-LOX inh inconclusive, TGFb SMAD3 inh inconclusive, ATXN2 expr inh inconclusive, HepG2 tox 11µM
CCOC(=O)c1ccccc1NC(=O)CSc1ccc(-c2ccccn2)nn1	S2 tox inconclusive, ATXN2 expr inh 3.55µM
CCCCCCCCS(=O)(=O)CCSCCO	none (no result: S2 tox, TGFb SMAD3 inh, ATXN2 expr inh, HepG2 tox)
COC(=O)c1sc(=S)sc1C(=O)OC	12-LOX inh 44.7µM, TGFb SMAD3 inh inconclusive
COc1cc(C)c(S(=O)(=O)NC2CC(C)(C)NC(C)(C)C2)cc1C	none
CCc1ccc(Nc2nnc(SCC(=O)Nc3sccc3C(N)=O)s2)cc1	S2 tox inconclusive, TGFb SMAD3 inh 10µM
COc1ccc(CCC(C)NCCc2ccc(Cl)cc2Cl)cc1 (configuration not stated)	12-LOX inh inconclusive, TGFb SMAD3 inh inconclusive, HepG2 tox 15.8µM (no result: S2 tox, ATXN2 expr inh)
CS(=O)(=O)c1ccc2nc(NC(=O)c3cccs3)sc2c1	ATXN2 expr inh inconclusive, HepG2 tox 10µM
Cc1cccc(N=Nc2ccc(O)c3ncccc23)c1	S2 tox 10µM, 12-LOX inh inconclusive, TGFb SMAD3 inh inconclusive
O=C1CSC(c2cn(-c3ccccc3)nc2-c2cc3ccccc3o2)N1Cc1ccccc1 (configuration not stated)	none
Cc1ccc(C(=O)NC(=S)NCC2CCCO2)cc1Br (configuration not stated)	S2 tox inconclusive, 12-LOX inh 28.2µM
Cn1nc(-c2ccc(Cl)cc2)c2cc(C(=O)NCCCN3CCCC3)sc21	S2 tox 17.8µM, ATXN2 expr inh 20µM
O=C(Nc1ccc(CN2CCOCC2)cc1)c1cccc(-c2cc3ccccc3oc2=O)c1	ATXN2 expr inh inconclusive
